The source of these data is PubChem BioAssay (NCATS).

The structures appear in SMILES notation. “And” between values parts separate entries of the source, which are not always exact repeats. Equal values may be shown once. Records with an inconclusive call do not appear. The source made the active and inactive calls. Unless noted, the call rests on the fitted dose curve.

The nature of assay [1]: qHTS assay for small molecule agonists of retinoid X receptor alpha signaling (AID 588544).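 On activation: 0% = DMSO basal wells and 100% = reference agonist.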 The following applies: HEK293T RXRa-UAS-bla, beta-lactamase reporter, 18 h; 530 nm emission.
Assay [2] deals with Retinoic acid receptor RXR-alpha (Homo sapiens) (UniProt P19793). The description is as above. The following applies: HEK293T RXRa-UAS-bla, beta-lactamase reporter, 18 h; series mostly up to 76.7 µM.
For assay [3], the target named is Thyroid hormone receptor beta (Homo sapiens) (UniProt P10828). The assay can be described thus: qHTS assay for small molecule agonists of thyroid hormone receptor beta signaling (AID 588545).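 Further: 0% = DMSO only and 100% = 10 nM T3.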 The following applies: TR-UAS-bla GripTite HEK 293, beta-lactamase ratio, agonist mode, 18 h, percent of T3 response, DMSO as zero; series mostly up to 76.7 µM. The gist of the method:
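TR-UAS-bla-GripTite HEK 293 cells in medium with 2% charcoal/dextran FBS, 0.1 mM NEAA and 1 mM sodium pyruvate were treated with titrated compounds for 18 hrs at 37 C. Beta-lactamase reporter was read with CCF4 dye (ex 405, em 460/530 nm); EC50 from Hill fits.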
In general terms: qHTS replaces the single test concentration by a dilution series.

Assay [4] is described as follows: qHTS assay for small molecule antagonists of retinoid X receptor alpha signaling (AID 588546; active means well fitted inhibition curve with a large enough effect in the signal ratio, with a control signal flat, not every such curve was filed as active; the % refers to the signal ratio;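 further: cells stimulated with 9-cis-retinoic acid as agonist; on the % scale 0 is the no-effect control and ±100 the full control effect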). The following applies: HEK293T RXRa-UAS-bla, beta-lactamase ratio, antagonist mode; measured here: W530 green channel, cytotoxicity proxy. In outline:
(§1)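 Beta-lactamase reporter inhibition, read as CCF4 fluorescence ratio (ex 405, em 460/530 nm) after 2 h at RT. HEK293T UAS-bla cells, 2500/well, were stimulated with 9-cis-RA at 500 or 100 nM final alongside test compound for 18 h at 37 C.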

For assay [5], the target named is Retinoic acid receptor RXR-alpha (Homo sapiens) (UniProt P19793). The assay is described as above. To be noted: HEK293T RXRa-UAS-bla, beta-lactamase ratio, antagonist mode. In outline: as §1
For assay [6], the target named is Thyroid hormone receptor beta (Homo sapiens) (UniProt P10828). The assay can be described thus: qHTS assay for small molecule antagonists of thyroid hormone receptor beta signaling (AID 588547; active means well fitted inhibition curve with a large enough effect in the signal ratio, with a control signal flat, not every such curve was filed as active; the % refers to the signal ratio;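 further: cells stimulated with 0.4 nM T3 agonist during compound exposure; on the % scale 0 is the no-effect control and ±100 the full control effect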). The following applies: TR-UAS-bla HEK293, beta-lactamase ratio, antagonist mode, 18 h. The gist of the method: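 TR-UAS-bla GripTite HEK293 cells in 2% charcoal/dextran FBS medium were preincubated 4 h at 37 C, given compound (0.59 nM to 92 uM) plus 0.4 nM T3 (final) for 18 h, then CCF4 for 2 h at RT; Hill fit gave IC50.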

Assay [7] deals with Voltage-gated inwardly rectifying potassium channel KCNH2 (Homo sapiens) (UniProt Q12809). The assay can be described thus: qHTS Assay for Small Molecule Inhibitors of the Human hERG Channel Activity (AID 588834; active means well fitted curve in the direction sought with a large enough effect; an effect the other way counts as inactive or inconclusive;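 further: top concentration of the series differs between compounds; on the % scale 0 is the no-effect control and ±100 the full control effect; lower thallium flux fluorescence means stronger hERG block; nearly all actives have a fitted effect of over 50% in size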). To be noted: U2OS BacMam hERG, FluxOR thallium flux fluorescence; series mostly up to 92.2 µM. The gist of the method:
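Concentration-response qHTS measuring drop in thallium-sensitive dye signal. U2OS cells carrying BacMam hERG; compound exposure ~10 min, then stimulation buffer and 2 min read at 1 sec intervals.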

Assay [8] in a line: qHTS assay for small molecule activators of the p53 signaling pathway (AID 651743; active means well fitted activation curve with a large enough effect in the signal ratio, not every such curve was filed as active; the % refers to the signal ratio; further: % of control where 0% means no effect). To be noted: HCT-116 p53RE-bla, beta-lactamase FRET ratio, 16 h; stronger effect = higher value. The gist of the method:
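Cell-based beta-lactamase reporter (p53 response elements, HCT-116 background). After a 5-hour preincubation, cells received compound for 16 hours at 37 C; substrate development ran 2 hours at room temperature.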

Assay [9] is described as follows: qHTS assay for small molecule activators of the nuclear factor-kappa B (NF-kB) signaling pathway (AID 651749; active means well fitted activation curve with a large enough effect in the signal ratio; the % refers to the signal ratio; further: % of control where 0% means no effect). The following applies: NF-kB-bla ME-180 cells, beta-lactamase FRET ratio, 16 h; stronger effect = higher value. In outline: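 Screening used 2,000 ME-180 reporter cells per well exposed to pinned compound (23 nL) or DMSO; after 16 hr at 37C, beta-lactamase expression under NF-kB control was assessed through FRET.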

Assay [10] is described as follows: qHTS assay for small molecule disruptors of the mitochondrial membrane potential - 1 hr assay (AID 651754). Further: on the % scale 0 is the no-effect control and ±100 the full control effect; nearly all actives have a fitted effect of over 35% in size. To be noted: series mostly up to 92.2 µM. In outline: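 HepG2, 2,000 cells/well, overnight attachment; cpd or DMSO 1 hr, 37C/5% CO2; Mito-MPS dye 30 min, 37C; fluorescence monomer (490/535) and aggregate (540/590).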
Assay [11] in a line: qHTS assay for small molecule disruptors of the mitochondrial membrane potential - 5 hr assay (AID 651755). Further: on the % scale 0 is the no-effect control and ±100 the full control effect; nearly all actives have a fitted effect of over 40% in size. To be noted: JC-1-type ratio dye; series mostly up to 92.2 µM. In outline: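 HepG2 cells, attached overnight at 37C, were exposed to compound or DMSO for 5 hr at 37C, 5% CO2. Mito-MPS dye was then added for 30 min, and fluorescence read at 490/535 nm (monomers) and 540/590 nm (aggregates).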

Assay [12] has as its target Tumor necrosis factor (Homo sapiens) (UniProt P01375). The experiment in a line: qHTS assay to identify small molecules that stimulate Tumor Necrosis Factor-alpha (TNF-alpha) secretion (AID 651757; active means well fitted curve in the direction sought with a large enough effect in the signal ratio; the % refers to the signal ratio; further: 0% is about no effect). The following applies: Human cells, HTRF 665/615 ratio; series mostly up to 92.2 µM. In outline:
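Read-out is HTRF, a TR-FRET sandwich of cryptate- and XL665-labeled anti-TNF-alpha antibodies detecting cytokine secreted by THP-1 cells. Cells had been incubated with test compounds at 37 C for 17 hrs beforehand.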

A short description of assay [13]: qHTS assay for environmental chemicals that activate the Aryl hydrocarbon Receptor (AhR) signaling pathway (AID 651777; active means well fitted curve in the direction sought with a large enough effect; an effect the other way counts as inactive or inconclusive; further: % of control where 0% means no effect; nearly all actives have a fitted effect of over 15% in size). The following applies: 1A2-DRE human hepatoma cells, luciferase, 24 h; activation: stronger effect = higher value. In outline:
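AhR activation is scored as a rise in luciferase from a stable DRE–CYP1A2 promoter construct in human hepatoma cells. Treatment lasts 24 hr at 37 C; detection uses One-Glo after 30 min at room temperature.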

The target of assay [14] is Peroxisome proliferator-activated receptor alpha (Homo sapiens) (UniProt Q07869). The assay can be described thus: qHTS assay for small molecule agonists of the peroxisome proliferator-activated receptor alpha (PPARalpha) signaling pathway (AID 651778; active means well fitted curve in the direction sought with a large enough effect; an effect the other way counts as inactive or inconclusive; further: % of control where 0% means no effect). To be noted: PathHunter PPARalpha complementation, chemiluminescence, 6 h; stronger effect = higher value. In outline:
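Cells plated at 2,000/well and held overnight at 37 C, 5% CO2, then compound added by pin tool for 6 hr; after PathHunter detection reagent and 60 min at room temperature, chemiluminescence from enzyme complementation was read.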

Assay [15] deals with Nuclear receptor ROR-gamma (Homo sapiens) (UniProt P51449). The experiment in a line: qHTS assay for small molecule antagonists of the retinoid-related orphan receptor gamma (ROR-gamma) signaling pathway (AID 651802; active means well fitted curve in the direction sought with a large enough effect; an effect the other way counts as inactive or inconclusive;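 further: luciferase reporter luminescence driven by ROR response element; on the % scale 0 is the no-effect control and ±100 the full control effect; nearly all actives have a fitted effect of over 60% in size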). The following applies: ROR-gamma antagonist cell reporter assay; series mostly up to 92.2 µM. The gist of the method:
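CHO, TET-inducible ROR + RORE-LUC reporter, 1536-well qHTS. Compound pinned, doxycycline added, 16hr 37C/5% CO2. ONE-Glo, 30 min RT, luminescence; signal drop scored as antagonism.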

A short description of assay [16]: qHTS assay for small molecule agonists of the antioxidant response element (ARE) signaling pathway measured by Nrf2-dependant transcriptional activity (AID 720636; active means well fitted curve in the direction sought with a large enough effect in the repeat runs; an effect the other way counts as inactive or inconclusive; further: % of control where 0% means no effect). The following applies: ARE-luc HepG2, Nrf2 luciferase reporter, 16 h; series mostly up to 92.4 µM. In outline: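 First, ARE-luc HepG2 cells attached for 6 hr at 37 C in 1% dialyzed FBS medium. Next, compound or DMSO was added and incubated 16 hr. Finally, ONE-Glo reagent was added and luminescence measured after 30 min.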

Assay [17] in a line: qHTS assay for small molecule antagonists of the retinoid-related orphan receptor gamma (ROR-gamma) signaling pathway - cell viability counter screen (AID 720652; active means well fitted curve in the direction sought with a large enough effect in the repeat runs; an effect the other way counts as inactive or inconclusive;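 further: compound exposure lasted 16 hr before ATP read; on the % scale 0 is the no-effect control and ±100 the full control effect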). The following applies: RORgamma reporter cell line viability counter screen; series mostly up to 92.2 µM. In outline: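 Luminescence from CellTiter-Glo after 30 min at room temperature reported cellular ATP as the cytotoxicity measure. Cells were the CHO reporter line with doxycycline-induced ROR-gamma expression, exposed to compound for 16 hr at 37 C.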

The nature of assay [18]: qHTS assay for small molecule agonists of the antioxidant response element (ARE) signaling pathway measured by Nrf2-dependant transcriptional activity - cell viability counter screen (AID 720653; active means well fitted curve in the direction sought with a large enough effect in the repeat runs; an effect the other way counts as inactive or inconclusive; further: on the % scale 0 is the no-effect control and ±100 the full control effect). To be noted: ARE-bla HepG2 viability, CellTiter-Glo ATP luminescence, 16 h; stronger effect = lower value. The gist of the method:
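ARE-bla HepG2 cells (2,000/well) rested 5 hrs at 37C/5% CO2, then exposed to compounds in DMSO for 16 hrs. Viability was read in the same wells as intracellular ATP by luminescence, 30 min at room temperature after reagent addition.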

A short description of assay [19]: qHTS assay for small molecule agonists of the antioxidant response element (ARE) signaling pathway (AID 651741; active means well fitted activation curve with a large enough effect in the signal ratio; the % refers to the signal ratio; further: % of control where 0% means no effect). The following applies: HepG2 ARE-bla reporter, beta-lactamase FRET ratio, 16 h; series mostly up to 96 µM. The gist of the method:
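Compounds in DMSO are pinned onto HepG2 ARE-bla cells (2,000/well) that were preincubated 5 h; plates stay 16 h at 37 C, then beta-lactamase activity is detected with LiveBLAzer B/G substrate by fluorescence.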

Assay [20] is described as follows: qHTS assay to identify small molecules that stimulate interleukin-8 (IL-8) secretion (AID 651758; active means well fitted activation curve with a large enough effect in the signal ratio; the % refers to the signal ratio; further: 0% is about no effect). The following applies: HTRF ratio (665/615); series mostly up to 92.2 µM. In outline:
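THP-1, 2000 cells/well; cpd 16 h, 37 C; add cryptate + XL665 anti-IL-8 Abs; RT 1-3 h; TR-FRET read.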

Chain of Thyroid hormone receptor beta (Homo sapiens) (P10828 whole entry, looked up): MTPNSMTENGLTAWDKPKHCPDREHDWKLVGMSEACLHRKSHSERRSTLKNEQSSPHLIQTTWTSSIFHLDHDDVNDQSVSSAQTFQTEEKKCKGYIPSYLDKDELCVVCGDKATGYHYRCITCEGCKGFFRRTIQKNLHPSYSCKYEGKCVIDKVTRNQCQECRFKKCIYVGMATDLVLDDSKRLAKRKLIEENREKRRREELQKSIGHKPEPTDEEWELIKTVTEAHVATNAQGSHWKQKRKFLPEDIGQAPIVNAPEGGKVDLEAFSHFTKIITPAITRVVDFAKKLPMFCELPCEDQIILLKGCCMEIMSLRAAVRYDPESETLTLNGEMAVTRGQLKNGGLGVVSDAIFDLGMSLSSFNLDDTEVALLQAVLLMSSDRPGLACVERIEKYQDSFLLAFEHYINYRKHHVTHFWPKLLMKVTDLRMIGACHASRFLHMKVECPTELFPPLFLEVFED
Chain of Retinoic acid receptor RXR-alpha (Homo sapiens) (P19793 whole entry, looked up): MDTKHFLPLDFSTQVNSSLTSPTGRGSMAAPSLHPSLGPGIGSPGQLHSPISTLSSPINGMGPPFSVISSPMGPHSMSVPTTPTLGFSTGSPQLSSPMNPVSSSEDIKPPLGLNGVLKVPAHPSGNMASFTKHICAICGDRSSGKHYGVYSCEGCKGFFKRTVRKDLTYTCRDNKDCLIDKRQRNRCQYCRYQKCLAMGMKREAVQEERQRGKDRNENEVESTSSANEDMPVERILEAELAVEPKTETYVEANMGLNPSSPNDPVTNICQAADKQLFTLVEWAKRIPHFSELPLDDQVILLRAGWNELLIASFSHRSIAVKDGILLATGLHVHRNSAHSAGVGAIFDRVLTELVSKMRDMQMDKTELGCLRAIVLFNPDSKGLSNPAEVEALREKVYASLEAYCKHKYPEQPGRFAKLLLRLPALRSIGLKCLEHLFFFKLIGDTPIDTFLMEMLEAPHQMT
Chain of Tumor necrosis factor (Homo sapiens) (P01375 whole entry, looked up): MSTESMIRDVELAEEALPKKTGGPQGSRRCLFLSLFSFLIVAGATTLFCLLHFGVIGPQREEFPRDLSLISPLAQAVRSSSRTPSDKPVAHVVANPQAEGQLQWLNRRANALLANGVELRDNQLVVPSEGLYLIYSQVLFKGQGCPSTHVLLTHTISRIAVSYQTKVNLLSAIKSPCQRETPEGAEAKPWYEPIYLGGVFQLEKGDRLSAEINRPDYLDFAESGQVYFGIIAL
Chain of Voltage-gated inwardly rectifying potassium channel KCNH2 (Homo sapiens) (Q12809 whole entry, looked up): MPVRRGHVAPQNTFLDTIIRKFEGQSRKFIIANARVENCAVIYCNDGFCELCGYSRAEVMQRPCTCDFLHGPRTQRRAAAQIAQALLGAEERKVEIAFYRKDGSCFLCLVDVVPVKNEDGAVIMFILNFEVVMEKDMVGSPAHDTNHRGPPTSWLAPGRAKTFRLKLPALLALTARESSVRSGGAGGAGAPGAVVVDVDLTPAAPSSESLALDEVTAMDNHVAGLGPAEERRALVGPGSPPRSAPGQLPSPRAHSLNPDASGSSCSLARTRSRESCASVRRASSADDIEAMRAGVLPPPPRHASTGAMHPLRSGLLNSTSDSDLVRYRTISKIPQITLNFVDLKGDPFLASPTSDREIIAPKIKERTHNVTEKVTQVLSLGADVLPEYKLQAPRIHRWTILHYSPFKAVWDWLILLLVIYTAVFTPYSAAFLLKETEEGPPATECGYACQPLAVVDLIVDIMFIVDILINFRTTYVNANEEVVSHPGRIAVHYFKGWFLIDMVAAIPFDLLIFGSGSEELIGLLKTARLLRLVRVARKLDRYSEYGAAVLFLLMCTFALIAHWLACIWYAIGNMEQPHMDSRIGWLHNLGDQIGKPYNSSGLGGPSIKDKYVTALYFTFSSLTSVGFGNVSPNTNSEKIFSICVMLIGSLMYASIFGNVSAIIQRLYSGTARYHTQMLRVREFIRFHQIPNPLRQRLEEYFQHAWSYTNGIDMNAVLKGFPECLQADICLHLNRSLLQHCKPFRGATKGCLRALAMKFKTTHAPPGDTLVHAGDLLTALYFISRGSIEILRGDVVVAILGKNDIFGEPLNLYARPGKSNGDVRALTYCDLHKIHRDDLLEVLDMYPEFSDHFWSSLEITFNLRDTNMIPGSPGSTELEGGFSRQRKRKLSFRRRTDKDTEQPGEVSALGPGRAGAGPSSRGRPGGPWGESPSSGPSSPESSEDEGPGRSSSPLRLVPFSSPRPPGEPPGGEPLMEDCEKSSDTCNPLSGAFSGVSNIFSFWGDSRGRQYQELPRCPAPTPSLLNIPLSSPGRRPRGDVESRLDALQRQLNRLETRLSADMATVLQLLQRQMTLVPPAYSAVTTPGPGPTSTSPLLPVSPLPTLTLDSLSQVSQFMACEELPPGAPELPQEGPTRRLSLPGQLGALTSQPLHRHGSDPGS
Chain of Peroxisome proliferator-activated receptor alpha (Homo sapiens) (Q07869 whole entry, looked up): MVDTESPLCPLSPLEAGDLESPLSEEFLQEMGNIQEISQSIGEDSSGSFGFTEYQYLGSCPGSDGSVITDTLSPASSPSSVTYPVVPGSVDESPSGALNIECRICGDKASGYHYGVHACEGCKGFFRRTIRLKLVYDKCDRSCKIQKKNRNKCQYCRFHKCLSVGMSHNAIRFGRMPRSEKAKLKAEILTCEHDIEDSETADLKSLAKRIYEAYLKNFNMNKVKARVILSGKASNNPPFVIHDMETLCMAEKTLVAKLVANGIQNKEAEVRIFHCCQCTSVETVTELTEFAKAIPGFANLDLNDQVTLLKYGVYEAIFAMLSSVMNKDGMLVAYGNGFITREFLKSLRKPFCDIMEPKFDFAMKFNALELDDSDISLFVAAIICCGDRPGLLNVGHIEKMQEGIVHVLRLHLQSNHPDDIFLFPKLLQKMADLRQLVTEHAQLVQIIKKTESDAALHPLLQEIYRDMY
Chain of Nuclear receptor ROR-gamma (Homo sapiens) (P51449 whole entry, looked up): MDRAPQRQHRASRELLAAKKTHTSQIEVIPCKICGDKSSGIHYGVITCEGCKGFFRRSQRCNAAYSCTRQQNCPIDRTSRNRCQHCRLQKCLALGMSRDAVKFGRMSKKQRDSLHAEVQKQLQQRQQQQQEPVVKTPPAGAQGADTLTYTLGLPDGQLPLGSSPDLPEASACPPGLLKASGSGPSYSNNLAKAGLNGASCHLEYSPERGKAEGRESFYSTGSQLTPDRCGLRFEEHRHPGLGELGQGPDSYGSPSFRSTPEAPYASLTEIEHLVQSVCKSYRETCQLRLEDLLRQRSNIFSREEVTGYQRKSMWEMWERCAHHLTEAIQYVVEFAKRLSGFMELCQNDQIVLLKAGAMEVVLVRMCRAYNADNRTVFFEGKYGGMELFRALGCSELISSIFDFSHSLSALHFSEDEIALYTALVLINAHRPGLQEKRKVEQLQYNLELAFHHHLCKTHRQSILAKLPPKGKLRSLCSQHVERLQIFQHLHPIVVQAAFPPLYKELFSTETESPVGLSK

As for `O=C(O)c1cccc([N+](=O)[O-])c1`, the max response in assay [1] was -11.3% and -11.9%; in assay [4] it was -5.28% and -12.1%; in assay [5] it was -4.13% (inactive) and 8.19% (inactive); in assay [14] it was -2.18% (inactive) and -2.21% (inactive); in [18] it was 20.3% (inactive) and -7.83% (inactive). For the same compound, the compound was called inactive in [2], in assay [3] and in [16]. Also, in assay [6], the activity change % (negative = inhibition) was 3.98% (inactive) and -3.17% (inactive). In addition, the Potency entry in [7], in [10], in assay [11], in assay [12], in assay [15] and in assay [17] was “inactive” each time. For the same compound, the activation in [8] is -1.71% (inactive) and -6.43% (inactive); in assay [9], -1.01% (inactive) and -3.15% (inactive); in assay [13], 0.347% (inactive) and -2.14% (inactive).
Consider `CCCCCCC=O`, for which the max response is -2.47% in assay [1]; 9.36% in assay [4]; 7.58% (inactive) in assay [5]; -2.2% (inactive) in assay [14]; 14.6% (inactive) in assay [18]. The compound was classed as inactive in assay [2], in assay [3] and in assay [16]. Further, the activity change % (negative = inhibition) in [6] was -17.7% (inactive). In addition, the Potency entry in [7], in assay [10], in [11], in assay [12], in assay [15] and in assay [17] was “inactive” each time. Besides, the activation in [8] is 0.659% (inactive); in assay [9] it was -0.682% (inactive); in assay [13], -0.184% (inactive).
Consider `C=C(C)C(=O)OCC(C)O` (configuration not stated), for which the max response in assay [1] is -4.4%; in assay [4], -2%; in [5] it was 5.46% (inactive); in assay [14], -1.16% (inactive); in assay [18], 7.34% (inactive). The result in assay [2], in assay [3] and in assay [16] was inactive. In addition, the activity change % (negative = inhibition) in assay [6] was 11.2% (inactive). Further, the Potency result in assay [7], in assay [19], in [10], in [11], in [12] and in [20] was “inactive” in each case. Moreover, the Potency entry in assay [15] and in assay [17] was “inactive” in each case. In addition, the activation in assay [13] is 0.365% (inactive).
With `O=C(O)c1ccccc1C(=O)O`, the max response in assay [1] was 13.6%; in assay [4], 4.98%; in assay [5], -5% (inactive); in [14], 0.653% (inactive); in assay [18] it was -3.39% (inactive). Further, the compound was classed as inactive in assay [2], in assay [3] and in [16]. In addition, the activity change % (negative = inhibition) in assay [6] was 0.364% (inactive). Further, the Potency result in assay [7], in assay [10], in assay [11], in assay [12], in assay [20] and in assay [17] was “inactive” each time. For the same compound, the activation is -2.08% (inactive) in [8] and -0.93% (inactive) in assay [9].
Regarding `CC(=O)Nc1ccc(C)cc1`, the max response was -6.19% in assay [1]; -3.72% in [4]; 5.73% (inactive) in assay [5]; -1.18% (inactive) in assay [14]; 2.3% (inactive) in [18]. Besides, the outcome in assay [2], in assay [3] and in assay [16] was inactive. The activity change % (negative = inhibition) in assay [6] was 8.42% (inactive). The Potency entry in assay [7], in assay [10], in [11], in assay [12], in assay [15] and in assay [17] was “inactive” throughout. Also, the activation was -3.2% (inactive) in assay [8], 1.33% (inactive) in assay [9] and -0.295% (inactive) in [13].
Consider `NC=O`, for which the max response was 4.7% in assay [1]; -9.34% in assay [4]; -7.48% (inactive) in [5]; -1.01% (inactive) in assay [14]; 6.13% (inactive) in assay [18]. Also, the compound was called inactive in [2], in [3] and in assay [16]. In addition, the activity change % (negative = inhibition) in assay [6] is 21.1% (inactive). In addition, the Potency result in assay [7], in assay [19], in [10], in assay [11], in [12] and in assay [15] was “inactive” in each case. The Potency entry in [17] was “inactive”. Moreover, the activation in assay [9] was -0.435% (inactive); in [13], 1.58% (inactive).
